Molecules are shown by their SMILES. Inconclusive results are not listed. A call without a number means that no potency is given here. Calls of active or inactive are those of the source. Calls come from the whole dose curve.

Among the data in PubChem BioAssay (Tox21) are Potency values, retold here.
Potency is the fitted concentration of half-maximal effect.

Chain of Muscarinic acetylcholine receptor M1 (Homo sapiens) (P11229 whole entry, looked up): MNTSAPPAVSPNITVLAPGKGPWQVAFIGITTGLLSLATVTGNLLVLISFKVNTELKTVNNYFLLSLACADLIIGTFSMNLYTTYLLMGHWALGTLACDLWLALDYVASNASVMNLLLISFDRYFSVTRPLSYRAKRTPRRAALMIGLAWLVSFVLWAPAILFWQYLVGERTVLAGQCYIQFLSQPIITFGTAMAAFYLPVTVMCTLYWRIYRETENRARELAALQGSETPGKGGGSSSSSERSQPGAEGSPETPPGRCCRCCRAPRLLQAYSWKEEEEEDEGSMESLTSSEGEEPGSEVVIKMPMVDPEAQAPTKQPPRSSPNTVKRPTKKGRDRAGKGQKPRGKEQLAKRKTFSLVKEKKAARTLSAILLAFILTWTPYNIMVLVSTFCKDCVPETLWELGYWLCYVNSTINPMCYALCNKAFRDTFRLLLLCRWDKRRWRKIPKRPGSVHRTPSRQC

The target of this assay is Muscarinic acetylcholine receptor M1 (Homo sapiens) (UniProt P11229). The experiment in a line: Cholinergic receptor muscarinic 1 (CHRM1) small molecule antagonists, cell-based qHTS assay (AID 1963588). Note: nearly all actives have a fitted effect of over 40% in size. As to conditions: CHRM1-CHO antagonist mode, calcium flux fluorescence; series mostly up to 61.5 µM. The source says:
National Center for Advancing Translational Sciences [NCATS]
Division of Preclinical Innovation [DPI]
U.S. Environmental Protection Agency [EPA]
National Institutes of Environmental Health Sciences [NIEHS]
National Toxicology Program [NTP]
U.S. Food and Drug Administration [FDA]
The CHRM1 is a muscarinic receptor. This receptor plays a crucial role in learning and memory processes and has long been identified as a promising therapeutic target for the improvement of cognitive decline in Alzheimer's disease (AD). The CHRM1-CHO cell line stably expressing human muscarinic acetylcholine receptor M1 (CHRM1) can be used for screening agonists and antagonists of interactions between CHRM1 and its ligands. The CHRM1-CHO Calcium Flux Assay is a homogeneous fluorescence-based assay for detecting the intracellular calcium level using FDSS kinetic plate reader system.
Tox21 Assay Protocol Summary:
CHRM1-CHO cells were dispensed at 1000 cells/3uL/well in 1536-well black-clear bottom plates using a Multidrop Dispenser. After the assay plates were incubated at a 37 C/5% CO2 incubator for 18 h, 3 uL of Dye Loading Buffer was transferred to the assay plate by a Flying Reagent Dispenser. The assay plates were incubated at 37 C for 1h. For antagonist mode, 23 nL of compounds dissolved in DMSO, positive controls or DMSO only was transferred to the assay plate by a pin tool. After 5 min incubation at room temperature, 1.5 uL of acetylcholine at 50nM was added to each well. The fluorescence intensity in the plates was measured using FDSS 7000EX kinetic plate reader for 3 min at 1 sec intervals. Each test compound was measured at 15 concentrations in three independent runs.
In the case of `CN1Cc2c(N)cccc2C(c2ccccc2)C1` (stereo not given), the Potency entry is “inactive”.
For `CCN(CC#N)c1cccc(C)c1` the value was “inactive”; for `CC(C)C1CCC(O)CC1` (stereo not given), “inactive”; for `CCCCc1ncc(/C=C(\Cc2cccs2)C(=O)O)n1Cc1ccc(C(=O)O)cc1`, “inactive”.
With `C=CCCC`, the Potency result was “inactive”.
On to `COc1cc(S(N)(=O)=O)cc(C(=O)O)c1OC`, for which the Potency result is “inactive”.
Regarding `OCC1(CO)COCOC1`, the Potency result is “inactive”.
With `Nc1cc(C(Cl)=C(Cl)Cl)c(S(N)(=O)=O)cc1S(N)(=O)=O`, the Potency result is “inactive”.
On to `CCCCC(CC)COP(=O)(OCC(CC)CCCC)OCC(CC)CCCC` (stereo not given), for which the Potency entry is “inactive”.
Turning to `CC(C)N=C=NC(C)C`, the Potency entry is “inactive”.
The value for `CC(C)(CO)[C@@H](O)C(=O)NCCC(=O)O` was “inactive”; that for `CCCCN=C(N)N=C(N)N` was “inactive”.
As to `O=C(O)CCCCCC(=O)O`, the Potency result is “inactive”.
With `Cc1ccc2ccccc2c1[N+](=O)[O-]`, the Potency result is “inactive”.
As to `CC(=O)O[C@H]1C[C@@H]2CC[C@@]1(C)C2(C)C`, the Potency result is “inactive”.
Regarding `CC(=O)OC/C=C/c1ccccc1`, the Potency result is “inactive”.
Turning to `C=C(C)C(=O)NCCC[N+](C)(C)C`, the Potency result is “inactive”.
For `CCN(CC)C(=O)C1CN2CCc3cc(OC)c(OC)cc3C2CC1OC(C)=O` (stereo not given) the value was “inactive”.
Take `O=C1CC2CC1C1CCCC21` (stereo not given): the Potency entry is “inactive”.
As to `CC[C@H](c1ccc(O)cc1)[C@@H](CC)c1ccc(O)cc1`, the Potency was 7.29 µM (active).
As to `O=C(O)c1cccc(C(F)(F)F)c1`, the Potency entry was “inactive”.
The value for `CCCN1C=CN(C)C1` was “inactive”.
For `C=CC(C)CCC=C(C)C` (stereo not given) the value was “inactive”.
Take `CCN(CC)S(=O)(=O)c1ccc(C(=O)O)cc1`: the Potency result was “inactive”.
Consider `Cc1cnccn1`, for which the Potency entry is “inactive”.
For the compound `O=C(O)/C=C/c1ccc(Cn2ccnc2)cc1`, the Potency result is “inactive”.
With `O=S(=O)(O)CO`, the Potency result is “inactive”.
With `Cc1ccc(C(C)(C)C)cc1`, the Potency entry is “inactive”.
Consider `Nc1nnnn1-c1ccccc1`, for which the Potency entry was “inactive”.
For the compound `CO[Si](CCCOCC1CO1)(OC)OC` (stereo not given), the Potency result was “inactive”.
Consider `CCCCC(CC)COC(=O)CC(C(=O)OCC(CC)CCCC)S(=O)(=O)O` (stereo not given), for which the Potency result was “inactive”.
In the case of `CCCCCCCCC(=O)OCC`, the Potency entry was “inactive”.
Turning to `C=C(C)C(=O)OCCC(F)(F)C(F)(F)C(F)(F)C(F)(F)C(F)(F)C(F)(F)F`, the Potency entry was “inactive”.
For `Nc1cccc2c1CN(C1CCC(=O)NC1=O)C2=O` (stereo not given) the value was “inactive”; for `CCCCCCCCOCCC#N`, “inactive”; for `CCOC(=O)c1ccccc1C`, “inactive”.
For `NC(=S)N/N=C/c1cccnc1` the value was “inactive”; for `NC(=O)c1cccc([N+](=O)[O-])c1`, “inactive”; for `CCCCCCCCCCCCI`, “inactive”.
For `C#CC(C)(O)CC(C)C` (stereo not given), the Potency result was “inactive”.
